Laboratory results published in PubChem BioAssay (Tox21).
Several values for one entry are separate records, joined by “and”; a condition that tells them apart may be missing. Equal entries are not always repeated. Records with an inconclusive call do not appear. A call without a number means that no potency is given here. Where a structure was tested more than once in an assay, its records may differ in their call. Activity calls are given as the source filed them. Calls come from the whole dose curve; as a rule, active = well fitted curve in the direction sought with a large enough effect in the repeat runs; inconclusive = weak or mixed curves; inactive = no such curve, though single readings can be large; an effect the other way counts as inactive or inconclusive.
Note: nearly all actives have a fitted effect of over 50% in size.
Potency is the fitted concentration of half-maximal effect.

System: not listed separately
Experiment: qHTS assay to identify small molecule antagonists of the retinoid-related orphan receptor gamma (ROR-gamma) signaling pathway - cell viability counter screen (AID 1159520)
Details: Tet-on RORgamma CHO cells viability, ATP luminescence, 16 h; series mostly up to 92.4 µM
Summary of the method: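 Cytotoxicity was read from cellular ATP (CellTiter-Glo luminescence) after 16 hr at 37 C with 1 uM doxycycline induction. The inducer was added 2 hr after compound transfer to Tet-on ROR gamma CHO cells.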
With CCCCCCCCCCCCCCCC[n+]1ccccc1 the Potency was 54.5 µM (active) [middle of 4 runs]. With Brc1c(Br)c(Br)c(Oc2c(Br)c(Br)c(Br)c(Br)c2Br)c(Br)c1Br the activity, negative = cytotoxicity was -0.215% [at 19 µM] (inactive). In the case of CN(CCCC(=O)c1cccnc1)N=O, the Potency is reported as “inactive”. In the case of N#Cc1ccc(O)cc1, the Potency is reported as “inactive”. For N#C/C=C/c1ccccc1, the Potency was “inactive”. With c1cc[c]([Sb]([c]2ccccc2)[c]2ccccc2)cc1 the Potency was “inactive”. For CC(=O)OC1(c2ccccc2)CCN(CCc2ccccc2)CC1, the Potency was “inactive”. For ClC1=C(Cl)C2(Cl)C3C(Cl)C=CC3C1(Cl)C2(Cl)Cl (centres undefined), the Potency was 68.9 µM (active). In the case of Oc1ccc(I)cc1, the Potency is reported as “inactive”. In the case of CN(C)[C@@H]1C(=O)C(C(N)=O)=C(O)[C@@]2(O)C(=O)C3=C(O)c4c(O)ccc(Cl)c4[C@@](C)(O)[C@H]3C[C@@H]12, the Potency is reported as “inactive”. For CCS(=O)(=O)c1cccnc1S(=O)(=O)NC(=O)Nc1nc(OC)cc(OC)n1, the Potency was “inactive”. In the case of CC[C@H]1C[C@@H]2C[C@H]3c4[nH]c5ccc(OC)cc5c4CCN(C2)[C@@H]13, the Potency is reported as “inactive”. With COS(=O)(=O)c1ccc(C)cc1 the Potency was “inactive”. In the case of O=C1c2ccccc2C(=O)C1C(=O)C(c1ccccc1)c1ccc(Cl)cc1 (centres undefined), the Potency is reported as 30.6 µM (active). In the case of N#Cc1c(-c2ccc(Cl)cc2)[nH]c(C(F)(F)F)c1Br, the Potency is reported as 0.611 µM (active). With CCCCCCCCCCCCCCCC[N+](C)(C)C the Potency was 29.5 µM (active) and 61.1 µM (active) and 29.8 µM (active). For Cn1cc(C2=C(c3cn(C4CCN(Cc5ccccn5)CC4)c4ccccc34)C(=O)NC2=O)c2ccccc21, the Potency was “inactive”. For O=C(CCCN1CCC2(CC1)C(=O)NCN2c1ccccc1)c1ccc(F)cc1, the Potency was “inactive”. With CC(=O)/C=C/c1ccc2c(c1)OCO2 the Potency was “inactive”. With CC(C)Oc1cccc(NC(=O)c2ccccc2C(F)(F)F)c1 the Potency was “inactive”. In the case of Clc1ccc(COC(Cn2ccnc2)c2ccc(Cl)cc2Cl)cc1 (centres undefined), the Potency is reported as 45.3 µM (active) and 60.9 µM (active). For N#CCCO, the Potency was “inactive”. For [Cd+2].[Cl-].[Cl-], the Potency was 27.5 µM (active). For ClC(Cl)=C(c1ccc(Cl)cc1)c1ccc(Cl)cc1, the Potency was “inactive”. With COc1ccc([N+](=O)[O-])cc1O the Potency was “inactive”. In the case of CC1(C)CN=C(NN=C(/C=C/c2ccc(C(F)(F)F)cc2)/C=C/c2ccc(C(F)(F)F)cc2)NC1, the Potency is reported as 24.3 µM (active). In the case of COc1cccc2c1C(=O)c1c(O)c3c(c(O)c1C2=O)C[C@@](O)(C(=O)CO)CC3OC1CC(N2CCOC(OC)C2)C(O)C(C)O1 (some centres undefined), the Potency is reported as 0.133 µM (active). For ClC1=C(Cl)C2(Cl)C3C(Cl)C(Cl)CC3C1(Cl)C2(Cl)Cl (centres undefined), the Potency was 68.4 µM (active).

Molecular target: Nuclear receptor ROR-gamma (Homo sapiens) (UniProt P51449)
Experiment: qHTS assay to identify small molecule antagonists of the retinoid-related orphan receptor gamma (ROR-gamma) signaling pathway (AID 1159521;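 for activity change, negative = inhibition: CHO cells with doxycycline inducible ROR-gamma driving an RORE luciferase reporter; top concentration of the series differs between compounds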)
Details: Tet-on RORgamma CHO cells, RORE-luciferase, 16 h; series mostly up to 92.4 µM
Summary of the method: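 Test compounds were applied to Tet-on RORγ CHO cells 2 h ahead of doxycycline hyclate (1 uM final). Luciferase reporter activity was quantified by luminescence after 16 h at 37 C and 5% CO2.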
In the case of CCCCCCCCCCCCCCCC[n+]1ccccc1, the Potency is reported as 4.27 µM (active) [middle of 4 runs]. For Brc1c(Br)c(Br)c(Oc2c(Br)c(Br)c(Br)c(Br)c2Br)c(Br)c1Br, the activity change, negative = inhibition was 5.56% [at 19 µM] (inactive). With CCC(C)c1cc([N+](=O)[O-])cc([N+](=O)[O-])c1OC(=O)C=C(C)C (centres undefined) the Potency was 17.2 µM (active). In the case of CN(CCCC(=O)c1cccnc1)N=O, the Potency is reported as “inactive”. In the case of N#Cc1ccc(O)cc1, the Potency is reported as “inactive”. For N#C/C=C/c1ccccc1, the Potency was “inactive”. For c1cc[c]([Sb]([c]2ccccc2)[c]2ccccc2)cc1, the Potency was 61.1 µM (active). In the case of ClC1=C(Cl)C2(Cl)C3C(Cl)C=CC3C1(Cl)C2(Cl)Cl (centres undefined), the Potency is reported as 61.4 µM (active) and inactive. With Oc1ccc(I)cc1 the Potency was “inactive”. For CC(=O)C(Cl)(Cl)Cl, the Potency was 9.35 µM (active). For CN(C)[C@@H]1C(=O)C(C(N)=O)=C(O)[C@@]2(O)C(=O)C3=C(O)c4c(O)ccc(Cl)c4[C@@](C)(O)[C@H]3C[C@@H]12, the Potency was 49.6 µM (active). In the case of CCS(=O)(=O)c1cccnc1S(=O)(=O)NC(=O)Nc1nc(OC)cc(OC)n1, the Potency is reported as “inactive”. For CC[C@H]1C[C@@H]2C[C@H]3c4[nH]c5ccc(OC)cc5c4CCN(C2)[C@@H]13, the Potency was “inactive”. For COS(=O)(=O)c1ccc(C)cc1, the Potency was “inactive”. With c1ccc(Nc2ccc3ccccc3c2)cc1 the Potency was “inactive”. In the case of O=C1c2ccccc2C(=O)C1C(=O)C(c1ccccc1)c1ccc(Cl)cc1 (centres undefined), the Potency is reported as 5.45 µM (active). For N#Cc1c(-c2ccc(Cl)cc2)[nH]c(C(F)(F)F)c1Br, the Potency was 0.137 µM (active). For CCCCCCCCCCCCCCCC[N+](C)(C)C, the Potency was 7.42 µM (active) and 12.2 µM (active) and 5.96 µM (active). With Cc1cc(C(C)(C)c2cc(C)c(O)c(C)c2)cc(C)c1O the Potency was 26.4 µM (active). With CSCCCN=C=S the Potency was “inactive”. With O=C(CCCN1CCC2(CC1)C(=O)NCN2c1ccccc1)c1ccc(F)cc1 the Potency was “inactive”. For Clc1ccc(C(c2ccccc2Cl)C(Cl)(Cl)Cl)cc1 (centres undefined), the Potency was 40.2 µM (active). In the case of CC(=O)/C=C/c1ccc2c(c1)OCO2, the Potency is reported as “inactive”. For Clc1ccc(COC(Cn2ccnc2)c2ccc(Cl)cc2Cl)cc1 (centres undefined), the Potency was 45.3 µM (active) and 30.5 µM (active) and 23.7 µM (active). In the case of N#CCCO, the Potency is reported as “inactive”. In the case of ClC(Cl)=C(c1ccc(Cl)cc1)c1ccc(Cl)cc1, the Potency is reported as 62.6 µM (active). With C=CC(=O)OCC(COC(=O)C=C)(COC(=O)C=C)COC(=O)C=C the Potency was 3.44 µM (active). With COc1ccc([N+](=O)[O-])cc1O the Potency was “inactive”. For CC1(C)CN=C(NN=C(/C=C/c2ccc(C(F)(F)F)cc2)/C=C/c2ccc(C(F)(F)F)cc2)NC1, the Potency was 12.2 µM (active). For COc1cccc2c1C(=O)c1c(O)c3c(c(O)c1C2=O)C[C@@](O)(C(=O)CO)CC3OC1CC(N2CCOC(OC)C2)C(O)C(C)O1 (some centres undefined), the Potency was 0.298 µM (active). In the case of ClC1=C(Cl)C2(Cl)C3C(Cl)C(Cl)CC3C1(Cl)C2(Cl)Cl (centres undefined), the Potency is reported as 27.2 µM (active) and 61.1 µM (active).
